# Columns and labels:
# [1] = biological target: POU1 (OCT1 POU domain) (human, UniProt P14859 260-458); experiment: EMSA-SELEX-seq; no BOB1; 20 mM Tris-HCl pH 7.6, 140 mM NaCl, 10% glycerol, 0.5 mM EDTA, 0.05% Triton X-100, 0.1 mg/mL BSA, 0.1 mg/mL poly(dI-dC), 5 mM DTT, room temperature, 20 min; high values mean tight binding; details: protein: recombinant; dsDNA, one strand shown
# Method in brief: (§1)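 After expression in E. coli BL21, tagged POU-domain proteins were purified under denaturing conditions and then renatured. Each binding reaction held 30 ng protein and 300 ng of a PCR-amplified double-stranded random 35-nt library in 20 μL Tris–HCl pH 7.6 binding buffer, with or without 28 ng coactivator protein, for 20 min at RT. Bands holding complexes were cut from native 6% PAGE, eluted and PCR-amplified across four rounds, and the output was Illumina-sequenced. The value given for binding preference is the share, in percent, of sequenced 8-mers fitting a motif pattern.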
# [2] = biological target: T1, POU2 (OCT2 POU domain) (human, UniProt P09086 175-386); experiment: as above; details: protein: recombinant; dsDNA, one strand shown
# T1 sequence: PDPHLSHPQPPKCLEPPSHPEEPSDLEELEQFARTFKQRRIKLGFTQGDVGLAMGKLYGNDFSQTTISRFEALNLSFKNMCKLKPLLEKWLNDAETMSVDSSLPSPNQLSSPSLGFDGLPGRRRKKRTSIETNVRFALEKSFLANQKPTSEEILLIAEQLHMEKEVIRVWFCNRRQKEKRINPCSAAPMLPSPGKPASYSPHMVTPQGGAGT
# Method in brief: as §1
# [3] = biological target: POU1 (OCT1 POU domain);BOB1 (OBF1, OCA-B) (human;human, UniProt P14859;Q16633 260-458;1-256, |); experiment: EMSA-SELEX-seq; with BOB1 (ternary complex band); 20 mM Tris-HCl pH 7.6, 140 mM NaCl, 10% glycerol, 0.5 mM EDTA, 0.05% Triton X-100, 0.1 mg/mL BSA, 0.1 mg/mL poly(dI-dC), 5 mM DTT, room temperature, 20 min; high values mean tight binding; details: protein: recombinant;recombinant; copies: 1;1; dsDNA, one strand shown
# Method in brief: as §1
# [4] = biological target: T2, POU2 (OCT2 POU domain);BOB1 (OBF1, OCA-B) (human;human, UniProt P09086;Q16633 175-386;1-256, |); experiment: as above; details: protein: recombinant;recombinant; copies: 1;1; dsDNA, one strand shown
# T2 sequence 1: T1 sequence
# T2 sequence 2: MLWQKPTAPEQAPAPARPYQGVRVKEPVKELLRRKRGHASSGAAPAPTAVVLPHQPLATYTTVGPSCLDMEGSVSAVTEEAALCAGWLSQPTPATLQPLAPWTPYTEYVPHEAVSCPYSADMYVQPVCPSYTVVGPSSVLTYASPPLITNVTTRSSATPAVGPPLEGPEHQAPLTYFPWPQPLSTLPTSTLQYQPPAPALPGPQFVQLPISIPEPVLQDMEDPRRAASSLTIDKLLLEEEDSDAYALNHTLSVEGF
# Method in brief: as §1
# Chain of POU1 (OCT1 POU domain) (P14859 260-458): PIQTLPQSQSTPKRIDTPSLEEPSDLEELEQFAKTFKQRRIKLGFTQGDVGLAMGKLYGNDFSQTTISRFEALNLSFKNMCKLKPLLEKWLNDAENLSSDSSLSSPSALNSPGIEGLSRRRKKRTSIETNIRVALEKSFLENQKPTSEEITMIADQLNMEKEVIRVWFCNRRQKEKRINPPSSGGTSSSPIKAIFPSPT
Sequence,binding signal [1],binding signal [2],binding signal [3],binding signal [4]
AGGCGAAA,0.0389 % of ANNNNAAN 8-mers,0.0357 % of ANNNNAAN 8-mers,0.0386 % of ANNNNAAN 8-mers,0.0363 % of ANNNNAAN 8-mers
ACTACAAG,0.0194 % of ANNNNAAN 8-mers,0.0201 % of ANNNNAAN 8-mers,0.0183 % of ANNNNAAN 8-mers,0.0231 % of ANNNNAAN 8-mers
AAAACAAA,0.158 % of ANNNNAAN 8-mers,0.119 % of ANNNNAAN 8-mers,0.262 % of ANNNNAAN 8-mers,0.125 % of ANNNNAAN 8-mers
ACGAAAAG,0.032 % of ANNNNAAN 8-mers,0.0368 % of ANNNNAAN 8-mers,0.046 % of ANNNNAAN 8-mers,0.0413 % of ANNNNAAN 8-mers
AGTTAAAC,0.0461 % of ANNNNAAN 8-mers,0.0593 % of ANNNNAAN 8-mers,0.0499 % of ANNNNAAN 8-mers,0.0553 % of ANNNNAAN 8-mers
ACTTTAAC,0.032 % of ANNNNAAN 8-mers,0.0345 % of ANNNNAAN 8-mers,0.0304 % of ANNNNAAN 8-mers,0.0355 % of ANNNNAAN 8-mers
AAGGTAAG,0.0416 % of ANNNNAAN 8-mers,0.0478 % of ANNNNAAN 8-mers,0.0468 % of ANNNNAAN 8-mers,0.0545 % of ANNNNAAN 8-mers
AGGGTAAC,0.0339 % of ANNNNAAN 8-mers,0.0328 % of ANNNNAAN 8-mers,0.0343 % of ANNNNAAN 8-mers,0.0322 % of ANNNNAAN 8-mers
ACGGGAAC,0.0225 % of ANNNNAAN 8-mers,0.027 % of ANNNNAAN 8-mers,0.0215 % of ANNNNAAN 8-mers,0.0231 % of ANNNNAAN 8-mers
ACTGGAAC,0.0168 % of ANNNNAAN 8-mers,0.0207 % of ANNNNAAN 8-mers,0.0183 % of ANNNNAAN 8-mers,0.0206 % of ANNNNAAN 8-mers
AGTGCAAA,0.0873 % of ANNNNAAN 8-mers,0.0593 % of ANNNNAAN 8-mers,0.126 % of ANNNNAAN 8-mers,0.0743 % of ANNNNAAN 8-mers
AGGTAAAT,0.379 % of ANNNNAAN 8-mers,0.269 % of ANNNNAAN 8-mers,0.55 % of ANNNNAAN 8-mers,0.391 % of ANNNNAAN 8-mers
ATATGAAA,0.159 % of ANNNNAAN 8-mers,0.164 % of ANNNNAAN 8-mers,0.226 % of ANNNNAAN 8-mers,0.239 % of ANNNNAAN 8-mers
ACCCTAAA,0.0137 % of ANNNNAAN 8-mers,0.0173 % of ANNNNAAN 8-mers,0.0137 % of ANNNNAAN 8-mers,0.0107 % of ANNNNAAN 8-mers
ACACGAAA,0.0332 % of ANNNNAAN 8-mers,0.027 % of ANNNNAAN 8-mers,0.0386 % of ANNNNAAN 8-mers,0.0215 % of ANNNNAAN 8-mers
ATACCAAT,0.0465 % of ANNNNAAN 8-mers,0.0518 % of ANNNNAAN 8-mers,0.0394 % of ANNNNAAN 8-mers,0.0471 % of ANNNNAAN 8-mers

Sequence,binding signal [1],binding signal [2],binding signal [3],binding signal [4]
ACATAAAA,0.103 % of ANNNNAAN 8-mers,0.114 % of ANNNNAAN 8-mers,0.073 % of ANNNNAAN 8-mers,0.0925 % of ANNNNAAN 8-mers
ACCTAAAC,0.013 % of ANNNNAAN 8-mers,0.0178 % of ANNNNAAN 8-mers,0.0211 % of ANNNNAAN 8-mers,0.0223 % of ANNNNAAN 8-mers
AAAGCAAA,0.106 % of ANNNNAAN 8-mers,0.0754 % of ANNNNAAN 8-mers,0.179 % of ANNNNAAN 8-mers,0.0908 % of ANNNNAAN 8-mers
ACGTGAAA,0.0374 % of ANNNNAAN 8-mers,0.0386 % of ANNNNAAN 8-mers,0.0386 % of ANNNNAAN 8-mers,0.0297 % of ANNNNAAN 8-mers
ACCGTAAA,0.0244 % of ANNNNAAN 8-mers,0.0253 % of ANNNNAAN 8-mers,0.0226 % of ANNNNAAN 8-mers,0.0173 % of ANNNNAAN 8-mers
ATCTCAAG,0.0313 % of ANNNNAAN 8-mers,0.0368 % of ANNNNAAN 8-mers,0.039 % of ANNNNAAN 8-mers,0.0413 % of ANNNNAAN 8-mers
ACTCAAAG,0.0336 % of ANNNNAAN 8-mers,0.0242 % of ANNNNAAN 8-mers,0.0367 % of ANNNNAAN 8-mers,0.0165 % of ANNNNAAN 8-mers
AGCAAAAA,0.0831 % of ANNNNAAN 8-mers,0.0604 % of ANNNNAAN 8-mers,0.11 % of ANNNNAAN 8-mers,0.0644 % of ANNNNAAN 8-mers
AATTGAAC,0.0492 % of ANNNNAAN 8-mers,0.0575 % of ANNNNAAN 8-mers,0.0386 % of ANNNNAAN 8-mers,0.052 % of ANNNNAAN 8-mers
ACTAGAAT,0.0473 % of ANNNNAAN 8-mers,0.061 % of ANNNNAAN 8-mers,0.0589 % of ANNNNAAN 8-mers,0.0438 % of ANNNNAAN 8-mers
AACCGAAT,0.0412 % of ANNNNAAN 8-mers,0.0363 % of ANNNNAAN 8-mers,0.0324 % of ANNNNAAN 8-mers,0.0487 % of ANNNNAAN 8-mers
AGCAAAAT,0.102 % of ANNNNAAN 8-mers,0.0702 % of ANNNNAAN 8-mers,0.107 % of ANNNNAAN 8-mers,0.0759 % of ANNNNAAN 8-mers
AGTTGAAG,0.0355 % of ANNNNAAN 8-mers,0.0316 % of ANNNNAAN 8-mers,0.0398 % of ANNNNAAN 8-mers,0.0338 % of ANNNNAAN 8-mers
AGTTCAAA,0.0355 % of ANNNNAAN 8-mers,0.0357 % of ANNNNAAN 8-mers,0.0386 % of ANNNNAAN 8-mers,0.0421 % of ANNNNAAN 8-mers
ATCGTAAC,0.0236 % of ANNNNAAN 8-mers,0.0288 % of ANNNNAAN 8-mers,0.0238 % of ANNNNAAN 8-mers,0.0322 % of ANNNNAAN 8-mers
AATATAAT,0.213 % of ANNNNAAN 8-mers,0.286 % of ANNNNAAN 8-mers,0.137 % of ANNNNAAN 8-mers,0.133 % of ANNNNAAN 8-mers
